High-throughput results: PubChem, National Center for Advancing Translational Sciences (NCATS)
FLuc modulator: inhibits or activates purified firefly luciferase, miR-21 counter-screen. P08659. purified FLuc, Km substrates, luminescence inhibition. Potency, µM (series often up to 57.5 µM), for inactives: at the highest dose activity change, negative = inhibition, hits mostly inhibitors. hit rate 6.9% among 360,000;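 also: plate controls were vehicle for no effect and reference inhibitor for full effect; nearly all actives have a fitted effect of over 55% in size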
Target sequence (P08659 whole entry, looked up): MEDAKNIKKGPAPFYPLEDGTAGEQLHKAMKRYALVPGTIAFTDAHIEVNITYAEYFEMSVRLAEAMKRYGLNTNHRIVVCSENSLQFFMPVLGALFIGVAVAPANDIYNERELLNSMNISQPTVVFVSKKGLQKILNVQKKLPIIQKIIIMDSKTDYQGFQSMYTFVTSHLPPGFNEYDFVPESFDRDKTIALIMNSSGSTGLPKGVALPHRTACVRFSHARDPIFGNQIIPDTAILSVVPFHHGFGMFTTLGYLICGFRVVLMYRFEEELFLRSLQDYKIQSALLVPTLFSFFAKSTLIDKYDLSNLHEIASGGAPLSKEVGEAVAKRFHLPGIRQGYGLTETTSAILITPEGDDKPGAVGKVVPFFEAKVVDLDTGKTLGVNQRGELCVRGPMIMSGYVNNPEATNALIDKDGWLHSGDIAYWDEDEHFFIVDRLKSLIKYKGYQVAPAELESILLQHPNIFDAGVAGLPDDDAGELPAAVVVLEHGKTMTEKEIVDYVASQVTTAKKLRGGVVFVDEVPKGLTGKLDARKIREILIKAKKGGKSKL
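Purified P. pyralis luciferase (10nM final) with 10uM D-luciferin and 10uM ATP (Km levels) in 50mM Tris acetate pH 7.5, 10mM Mg acetate, 0.01% Tween-20, 0.05% BSA; qHTS 6-point titration, ~60 µM downward; luminescence read.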
ELG1 repair inh: ELG1-dependent DNA repair inhibition | HEK293T ELG1-luciferase reporter, luminescence, 16 h; DNA damage induced by 5-fluorouridine | Potency, µM (titrated, usually from 46.1 µM), for inactives: at the top dose activity change, negative = inhibition, hits mostly inhibitors | AID 504467 | hit rate 2.3% among 330,000; also: % is scaled to controls: 0 for no effect and ±100 for the full control effect; nearly all actives have a fitted effect of over 55% in size
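DMSO vehicle served as the neutral condition. Each well held 2,000 cells given 5-fluorouridine plus compound; after 16 hr at 37 °C/5% CO2, ONE-Glo was added and luciferase measured 30 min later.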
NPC1 promoter act: NPC1 promoter activation. hit rate 2.4% among 320,000. Huh7 NPC1 promoter luciferase reporter, 24 h. Potency, µM (titrated, usually from 9.22 µM), for the others: at the top dose activation, usual class: activators; also: % of control where 0% means no effect; nearly all actives have a fitted effect of over 60% in size
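In 1536-well qHTS, Huh7 cells harboring an NPC1 promoter–luciferase construct received compound for 24 h; activation was quantified by luminescence following luciferase reagent addition.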
ELG1 genotox: induces genotoxicity in HEK293T cells with luciferase-tagged ELG1 | HEK293T ELG1-luciferase reporter, luminescence, 16 h | Potency, µM (titrated, usually from 46 µM), for the others: top-dose activity change, positive = activation, actives largely listed as activators | hit rate 1.3% among 330,000 | AID 504466; also: % of control where 0% means no effect; nearly all actives have a fitted effect of over 60% in size
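Reporter readout depends on ELG1 protein level, which increases with genetic stress. After 16 hr compound exposure at 37 °C, luciferase activity was quantified using ONE-Glo.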
Rab9 prom act: activators of Rab9 promoter | Huh7 Rab9 promoter-luciferase reporter, luminescence, 24 h | Potency, µM (highest dose often 9.22 µM), inactives show top-dose activation, negative = inhibition, usual class: activators | hit rate 2.8% among 320,000; also: % of control where 0% means no effect; nearly all actives have a fitted effect of over 60% in size
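Quantitative HTS format; Huh7 Rab9-luciferase reporter cells (1500/well) receive compound 2 h post-plating, incubate 24 h at 37 °C, then get luciferase reagent for 10 min before luminescence reading.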
SMN2 splice enh: increases expression of the SMN2 splice variant; HEK293 SMN2-luciferase splicing reporter, luminescence, 30-36 h; Potency, µM (doses to about 46.1 µM), without a hit: at the top dose activity change, positive = activation, usual class: activators; hit rate 2.8% among 210,000; AID 1458; also: % of control where 0% means no effect; nearly all actives have a fitted effect of over 55% in size
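qHTS luciferase splicing reporter: luminescence rises when SMN2 exon 7 is included in transfected HEK293 cells. Compound exposure lasted 30-36 h at 37C, with 4.5 mM final sodium butyrate as control, followed by a ONE-Glo read.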
The depositor's hits bear a star; ? = inconclusive; / = not tested or not shown; [ ] = dose if it differs, or a comment. In the library only some 9.4% were active in any assay of this set; here they are far more common. Calls follow the shape of the dose curve; as a rule, active = well fitted curve in the direction sought with a large enough effect; inconclusive = small, poorly fitted or top-dose-only effect, or another doubt; inactive = no such curve, though single readings can be large; an effect the other way counts as inactive or inconclusive. Potency is read from the fitted curve at half-maximal effect.

SMILES	FLuc modulator	ELG1 repair inh	NPC1 promoter act	ELG1 genotox	Rab9 prom act	SMN2 splice enh
Cc1cccc2nc(-c3cccc(NC(=O)Cc4ccccc4)c3)cn12	11µM*	?	-2%	-7%	0%	2%
O=c1c2ccccc2n(Cc2ccccc2Cl)c(=O)n1CCc1ccccc1	-11%	/	/	/	/	0%
NC(=O)C1CCN(Cc2ccc(OCc3ccccc3)cc2)CC1	15µM*	?	2.5µM*	?	?	/
CCCN(CCC)CCNC(=O)C1CCN(c2nc3ccc(CC)cc3s2)CC1	21µM*	/	/	/	/	24%
CCOc1ccc(-c2noc(-c3cccnc3)n2)cc1OC	13µM*	?	?	12%	25%	-5%
Clc1ccccc1Cn1nc(-c2ccccc2)nc1-c1ccccc1	-19%	9%	1%	1%	-2%	-7%[1.84 µM]
COc1ccc(-n2c(C)cc(C(=O)CN3C(=O)c4ccccc4C3=O)c2C)cc1	15µM*	?	14%	2%	24%	10%
Cc1ccc(N2CC(NC(=O)c3ccc(S(=O)(=O)N4CCCC4)cc3)CC2=O)cc1 (centres undefined)	-3%	/	/	/	/	/
Cc1ccc(NC(=S)NNc2ncc(C(F)(F)F)cc2Cl)c(C)c1	6%	21µM*	0%	-16%	-1%	-28%
O=c1[nH]c(-c2ccccc2)nc2sc(-c3ccccc3)cc12	?	?	-11%	?	?	?
O=C(CSc1nc2nn(-c3ccccc3)c(=O)c-2c2n1CCCCC2)c1ccc(O)c(O)c1	-2%	18µM*	-2%	5%	0%	/
O=C(Nc1ccc(C(=O)OCc2cc(=O)n3c4c(sc3n2)CCCC4)cc1)c1ccc(Cl)cc1	2%	/	/	/	/	/
O=S(=O)(c1ccc(NC(=S)N/N=C/c2ccc(O)c(O)c2)cc1)N1CCOCC1	17µM*	-11%	-2%	3%	-5%	/
CC(Cc1cccs1)NC(=O)Nc1ccc(Cl)c(Cl)c1 (centres undefined)	21µM*	?	?	2%	?	6%
Cc1ccc(SCC(=O)N2CCc3ccccc32)cc1	9.5µM*	?	19%	?	?	?
Cc1[nH]c2ccc(C(=O)N3CCN(Cc4ccccc4)CC3)cc2c1C	6µM*	17%	16%	2%	3%	/
Cc1cc(N)c(-n2cc3c(=O)n(C)c(=O)n(C)c3c2)cc1C	17µM*	?	16%	?	?	?
Cn1c2ccccc2c2c(C(=O)NCC3CCCO3)cn(C3CCCC3)c(=O)c21 (centres undefined)	17µM*	?	-4%	3%	-4%	-45%
Oc1ccc(-c2nc3cnccn3c2Nc2ccc3c(c2)OCCO3)cc1	-1%	?	9%	16%	-9%	15%
CC(=O)Cn1cnc2sc(-c3ccccc3)cc2c1=O	9.5µM*	?	3.2µM*	13µM*	4.5µM*	20µM*
COCCCNC(=O)CCCn1c(=O)c2cccn2c2ccccc21	-7%	/	/	/	/	/
CCn1ccc2c(OCC(=O)Nc3ccc(C)c(Cl)c3)cccc2c1=O	-2%	/	/	/	/	/
O=C(CSc1ncc(-c2ccccc2)[nH]1)Nc1ccccc1F	27µM*	?	18%	?	25%	10%
Cc1csc2ncc(C(=O)Nc3ccccc3F)c(=O)n12	?	?	?	12µM*	?	13µM*
OC(CNc1ncnc2sccc12)c1ccccc1 (centres undefined)	17µM*	?	?	8%	1%	/
SMILES	FLuc modulator	ELG1 repair inh	NPC1 promoter act	ELG1 genotox	Rab9 prom act	SMN2 splice enh
CCOC(=O)C(=O)N/N=C/c1ccc(F)cc1	13µM*	-9%	3%	-8%	-3%	/
Cc1ccccc1-n1c(SCC(N)=O)nc2sc(-c3ccccc3)cc2c1=O	-7%	-2%	-2%	-6%	-4%	-12%
Cc1ccc(/C=C/C(=O)Nc2ccc(S(N)(=O)=O)cc2)o1	?	4%	-1%	-1%	-2%	-5%
c1ccc(-c2cn3nc(-c4ccccc4)cnc3n2)cc1	0.21µM*	?	0.63µM*	?	0.45µM*	2µM*
O=C(Nc1ccc(-c2nc3ccccc3s2)c(O)c1)C1=COCCO1	0.48µM*	?	0.5µM*	16µM*	0.71µM*	2.2µM*
CCOC(=O)c1cccc(-n2c(C)nc3ccccc3c2=O)c1	-1%	4%	2%	-1%	16%	/
COC(=O)CSc1nc2cc3c(cc2cc1C#N)OCO3	-6%	?	0.89µM*	?	0.79µM*	10µM*
C=CCn1c(=S)[nH]c2ccccc2c1=O	-3%	-4%	-1%	5%	-1%	-22%
COc1cc2c(cc1O)CCC1C2CC[C@]2(C)[C@@H](O)CC[C@@H]12 (some centres undefined)	/	/	/	/	/	-24%
Cc1cccc(OCCN2C(=O)C(=O)c3cccc(C)c32)c1	0%	6%	-4%	0%	-2%	-7%
O=C(CCc1nnc2ccc(NCc3ccccc3)nn12)NC1CCCCC1	2%	15%	-1%	7%	-2%	/
O=C(NCCc1ccccc1)c1sc2ncccc2c1-n1cccc1	-15%	/	/	/	/	/
Cc1cc(C)c(Cn2c(=O)n(CCCC(=O)NCc3ccc4c(c3)OCO4)c(=O)c3sccc32)c(C)c1	4%	/	/	/	/	18%
Cc1ccc(/C=C(\C#N)C(=O)NCc2ccco2)o1	-15%	?	7%	?	18%	-8%
CC(C)Cc1ccc(C(=O)NCCOc2ccccc2)o1	0.95µM*	?	0.32µM*	3.3µM*	0.79µM*	/
COC(=O)N1CCC[C@@]2(CCN(Cc3cc(C(F)(F)F)cc(C(F)(F)F)c3)C2)C1	/	/	/	/	/	-3%
CCC/C=N/Nc1nc2ccccc2s1	3.4µM*	?	3.5µM*	?	2.8µM*	?
CCCN(CCC)CCCNC(=O)C1CCN(c2nc3ccc(CC)cc3s2)CC1	12µM*	/	/	/	/	28%
CCOc1ccc(CC(=O)NCCS(=O)(=O)N2CCN(c3ccccc3OC)CC2)cc1	-6%	/	/	/	/	/
CN(C)c1ccc(-c2nc3ccccn3c2Nc2ccc3c(c2)OCCO3)cc1	2.4µM*	/	/	/	/	?
Oc1ccccc1-c1nnc(COc2ccccc2)o1	15µM*	?	8%	?	4%	-4%
N#C/C(=C(/O)CN1CCCC1)c1nc(-c2ccccc2)cs1	19µM*	?	4µM*	?	3.2µM*	/
COc1ccc(CCNC(=O)c2ccccc2)cc1	?	?	26%	8%	27%	/
COc1ccc(S(=O)(=O)Nc2cccc(-c3ccc(N4CCCCC4)nn3)c2)cc1F	2.7µM*	/	/	/	/	/
